The list is not random: actives were taken first. Their share in the collection is about 3.4%.
Mcl1 Noxa PPI = Mcl-1/Noxa interaction inhibition | Q07820 | TR-FRET Mcl-1/Noxa peptide binding, 2 h | inhibition, % at 21.7 µM | 220,000 compounds, 1.5% hits;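 active means compounds that cut the protein-peptide binding signal by more than 50% relative to plate controls in a single-dose test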;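 further: His-tagged Mcl-1 with rhodamine Noxa BH3 peptide and terbium anti-His antibody; 0% = Mcl-1 plus Noxa peptide wells and 100% = peptide-only wells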
Bim-Mcl-1 = human Bim-Mcl-1 interaction inhibition | Q07820 | Bead-based flow cytometry, Bim peptide-Mcl-1 binding | inhibition, % at 10 µM | 190,000 compounds, 0.1% hits | AID 1009; in the data active means inhibition above about 40%;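 further: 0% = no compound tracer wells and 100% = peptide blocker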
eIF4E-4G inh = inhibitors of eIF4E and eIF4G interaction in translation initiation. 220,000 compounds, 0.37% hits. inhibition, % at 21.7 µM. TR-FRET eIF4E-eIF4GI(517-606) binding, 2 h. P63073+Q04637;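 further: 0% = full FRET control wells and 100% = background wells lacking eIF4GI fragment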
14-3-3 Bad inh = disrupts binding of bovine 14-3-3 zeta to phospho-Bad peptide | P63103 | TR-FRET 14-3-3zeta/Dy647-pBad peptide displacement, 1 h | inhibition, % at 21.7 µM | 220,000 compounds, 0.71% hits;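 active means inhibition above about 70%, limit read from the data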;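 further: 0% = full 14-3-3 plus peptide FRET controls and 100% = background without 14-3-3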
p47phox inh = inhibitors of human p47phox binding; P14598; p47phox/p22phox peptide binding, fluorescence polarization, 2 h; inhibition, % at 24.7 µM; 220,000 compounds, 0.53% hits; AID 1274;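 further: 0% = p47phox with labelled peptide and 100% = labelled peptide alone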
Mcl1-Bid inh = Mcl-1/Bid interaction inhibition; AID 1021; inhibition, % at 21.7 µM; 220,000 compounds, 0.97% hits; TR-FRET Mcl-1/Bid-Dy647 peptide binding, 1536-well; Q07820;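 active means compounds that cut the binding signal by more than half at the single screening dose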;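 further: His-tagged Mcl-1 with europium anti-His antibody binding Bid BH3 peptide; 0% = Mcl-1 plus peptide wells and 100% = peptide-only wells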
* marks the source's active call; other numbers are inactive results; nt = no result shown; [ ] = remark or other dose.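 How the source made its calls, unless noted: active means inhibition above about 30% (limit read from the data); inactive means the rest.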

SMILES | Mcl1 Noxa PPI | Bim-Mcl-1 | eIF4E-4G inh | 14-3-3 Bad inh | p47phox inh | Mcl1-Bid inh
COc1ccc2c(c1O)Cc1ccccc1C2=O | 52* | 0 | 9 | 5 | 9 | 2
COc1cccc2c(=O)c(C(=O)O)c[nH]c12 | -76 | -2 | 4 | 9 | 0 | 14
O=S(=O)(CC(CN1CCCCC1)N1CCCCC1)c1ccc2ccccc2c1 (stereo not given) | 10 | 0 | -3 | -2 | -17 | -28
NC(=O)[C@H]1CC2(CC(c3cccc(NC(=O)COc4ccc(Cl)cc4)c3)=NO2)CN1C(=O)Cc1ccc([N+](=O)[O-])cc1 (stereo not given in full) | 8 | nt | -5 | 1 | -10 | -8
O=C(COc1ncnc2sccc12)NC1CCS(=O)(=O)C1 (stereo not given) | -4 | nt | -4 | -7 | -17 | -12
COc1ccc2cc3cc(C(=O)NCc4ccco4)oc3nc2c1 | 40 | -2 | 14 | 7 | 10 | -6
Cc1nn(Cc2ccccc2)c(=O)c2nn(-c3ccc(Cl)cc3)c(C)c12 | 0 | 0 | 0 | -8 | 2 | -10
COc1ccc(C2CC(=O)c3ccccc3O2)cc1 (stereo not given) | -21 | -3 | 7 | 14 | -4 | 7
Oc1ccc(-c2csc(-c3ccccc3)n2)cc1O | 62* | 0 | 6 | 4 | -14 | -50
O=C(Nc1ccc(-c2nc3c(ccc4ccccc43)o2)cc1)c1ccco1 | 1 | -3 | -4 | 12 | -25 | -5
COc1cc(/C=C/C(=O)OCC(=O)NC(=O)NC(C)C)ccc1O | -8 | nt | 5 | -7 | 3 | -55
COc1ccc(-c2csc(NC(=S)NC(=O)c3cccs3)n2)cc1OC | 82* | 0 | 11 | -13 | -32 | -87
C=CCn1c(SCC(=O)O)nnc1-c1ccc(C(C)(C)C)cc1 | 19 | -4 | 2 | -4 | -6 | -5
COc1ccc(CCC(=O)N/N=C\c2cccs2)cc1 | 9 | -5 | -1 | -2 | 0 | -25
COc1cccc(N/C(SCc2ccccc2C)=C(/C#N)C(=O)NCc2cccs2)c1 | 48 | -3 | 5 | -4 | -16 | 54*
O=[N+]([O-])c1ccc(Sc2cccc[n+]2[O-])c2nonc12 | 62* | nt | 5 | 6 | 13 | -115
Cc1ccc2nc(Cl)c(/C=N/Nc3ccc(C(=O)O)cc3)cc2c1 | 34 | nt | -4 | 7 | -29 | -16
CC(c1ccccc1)C1CC(=O)N(Cc2ccccc2)C1=O (stereo not given) | 2 | -3 | 0 | -3 | -5 | -26
O=C(CSc1nc2ncc(Br)cc2[nH]1)c1cccc([N+](=O)[O-])c1 | 64* | -2 | -3 | -10 | -24 | -81
C/C=C\C=C/C(=O)Nc1cccc(C2=NOC3(C2)C[C@@H](C(N)=O)N(C(=O)c2ccccc2)C3)c1 (stereo not given in full) | 75* | nt | 0 | 1 | -3 | 21
O=C(c1cc(-c2ccco2)on1)N1CCc2ccccc2C1 | 69* | -3 | 3 | 0 | -34 | 15
CC1(C)Cc2c(sc3ncn4c(=S)[nH]nc4c23)CO1 | 67* | 0 | 3 | -10 | -6 | -57
O=[N+]([O-])c1ccc(NC(=S)NCCc2ccc(Cl)cc2)cc1 | 21 | -8 | 2 | 7 | -23 | 94*
O=C(CSCC(=O)Nc1ccc2ccccc2c1)NCc1ccccc1 | 3 | -2 | 37* | -2 | -2 | 9
Cc1cc(Cl)ccc1OCCCC(=O)Nc1cccnc1 | 7 | 0 | 7 | 75* | -3 | 15
SMILES | Mcl1 Noxa PPI | Bim-Mcl-1 | eIF4E-4G inh | 14-3-3 Bad inh | p47phox inh | Mcl1-Bid inh
O=C(O)c1cc(O)c2c(c1)C(=O)c1cc(O)cc(O)c1C2=O | 62* | 1 | 8 | 58 | -20 | 7
CCCCCCCCCCCCCCCC[n+]1ccc(C(N)=O)cc1 | 47 | 0 | 78*[fluorescence artefact?] | 79*[fluorescence artefact?] | 101* | 42
Cc1nn(-c2ccccc2)c(Cl)c1/C=N/Nc1ccc(S(=O)(=O)Nc2ccccc2C(=O)O)cc1[N+](=O)[O-] | 105* | -3 | 26 | 88*[fluorescence artefact?] | -20 | 100*
COc1ccc(C(=O)Nc2nc3ccc4nc(C)sc4c3s2)cc1 | 53* | 2 | -7 | 62 | -15 | 13
Cc1cc(C)nc(N/N=C/C2=C(N3CCOCC3)C(=C/c3ccccc3)/CC2)n1 | 53* | -3 | -3 | -1 | -12 | -21
Oc1ccccc1-c1nc(NCCN2CCOCC2)c2ccccc2n1 | 29 | -3 | -4 | 11 | -17 | -16
Nc1cc(C(=O)O)ccc1Nc1ccc(F)c(F)c1 | 12 | -4 | 1 | 2 | 30* | -25
CCOC(=O)c1cc(-c2ccc(/C=C3/C(=O)NC(=O)C(C#N)=C3C)o2)ccc1Cl | 102* | 2 | 59*[fluorescence artefact?] | 77*[fluorescence artefact?] | 3 | 93*
